Compounds without any hit were thinned out: in the full panel of roughly 83,000, 20% have a hit.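 A percent growth of 40 corresponds to 60% growth inhibition; 0 means no net growth; -100 means all cells died. Active threshold: below 10.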 Calls of active or inactive are those of the source.
Test system: MCF7 breast
Experiment: NCI-60 one-dose screen, 48 h (100 = growth as untreated, 0 = no growth, -100 = all killed)
Conditions: 10 µM unless noted

SMILES | growth
COC(=O)N[C@H]1CCc2c(Br)c(OC)c(OC)c(OC)c2-c2ccc(SC)c(=O)cc21 | 12.8% (inactive)
O=C(N/N=C/c1ccc(N(CCCl)CCCl)cc1)c1cccc2ccccc12 | 35.4% (inactive)
O=[N+]([O-])c1c(Br)sc(Br)c1[N+](=O)[O-] | 23.3% (inactive)
COC(=O)C12CC(NC(=O)c3csc([C@@H](C[C@H](C(C)C)N(C)C(=O)[C@@H](NC(=O)[C@H]4CCCCN4C)C(C)C)OC(C)=O)n3)(C1)C2 | 15.4% (inactive)
CC(=O)OC1CCC2(C)C(CCC3C2CC(=O)C2(C)C3CC(Sc3ccc(N(CCCl)CCCl)cc3)C2C(C)=O)C1 (stereo unspecified) | 74.2% (inactive)
Oc1c(CCl)cc(Cl)cc1CCl | 105% (inactive)
CC(=O)OCc1cc[c]([Hg][Cl])o1 | 20.2% (inactive)
COc1ccc(O)c(CNC(=O)CN2CCCC2=O)c1 | 102% (inactive)
CC12CCC(O)CC1=CCC1C2CCC2(C)C(O)CCC12 (stereo unspecified) | 116% (inactive)
Cc1cc(N(CCCl)CCCl)ccc1/C=N\NC(=O)c1ccncc1 | 62% (inactive)
Cc1ccc(C(=O)NCCCOc2ccc(N3C(N)=NC(N)=NC3(C)C)cc2Cl)cc1S(=O)(=O)F | 75.4% (inactive)
Cn1cc(C=O)c2nccnc21 | 91.4% (inactive)
CC(=O)O[C@@H]1CC[C@]2(C)[C@H]3CC[C@]4(C)C(=O)CC[C@H]4[C@@H]3C[C@@H]3SC(N)=N[C@@]32C1 | 32.6% (inactive)
OCCNC(Cc1ccccc1)c1ccc2c(c1)OCO2 (stereo unspecified) | 92.9% (inactive)
Nc1ccc2c(c1)Cc1cc(Br)ccc1-2 | 64.7% (inactive)
CN(CCCCN(C)CCOS(C)(=O)=O)CCOS(C)(=O)=O | 71.2% (inactive)
CCn1cnc2c(Nc3cccc(Cl)c3)nc(N[C@@H]3CCCC[C@@H]3N)nc21 | 4.02% (active)
CCCCCC1(CCBr)C(=O)NC(=O)NC1=O | 97.5% (inactive)
CC(=O)OC[C@]1(C)C=C2C(=O)[C@](C)(O)C3(CC3)C(C)=C2[C@H]1OC(=O)N(C)CCN(C)C(=O)OC(C)(C)C | 2.67% (active)

SMILES | growth
CC(C)(C)C(=O)OCOP(=O)(OCOC(=O)C(C)(C)C)C1CCCN(O)C1=O (stereo unspecified) | 0.807% (active)
C[C@]12CCc3nc(Nc4ccccc4F)sc3C1=CC[C@@H]1[C@@H]2CC[C@]2(C)C(=O)CC[C@@H]12 | 12.5% (inactive)
O=[N+]([O-])c1cc([N+](=O)[O-])c(Cl)cc1Cl | -57.9% (active)
NC(=O)c1c(Br)n(C2OC(CO)C(O)C2O)c2ncnc(N)c12 (stereo unspecified) | -18.6% (active)
O=[N+]([O-])/C=C\c1ccc(Cl)c(Cl)c1 | -32.4% (active)
CCOC(=O)C(Cc1ccc(N(CCCl)CCCl)cc1)NC(=O)C(CC(C)C)NC(C)=O (stereo unspecified) | 21.3% (inactive)
C[C@@H]1CCC2[C@@H](C)[C@H](OC(=O)CCC(=O)NCCNC(=O)Cc3cc(=O)oc4cc(N(C)C)ccc34)O[C@@H]3O[C@]4(C)CC[C@@H]1C23OO4 (stereo partly specified) | 35.9% (inactive)
ClCCN(CCCl)c1ccc(-n2cnc3c(Cl)ncnc32)cc1 | 25.7% (inactive)
COc1cccc(/C=C/[N+](=O)[O-])c1 | -11.2% (active)
CC(=O)O[C@H]1CC[C@]2(C)[C@H]3CC[C@]4(C)[C@@H](OC(C)=O)CC[C@H]4[C@@H]3[C@@H](C)[C@]2(O)C1 | 104% (inactive)
COc1cc2c(c(OC)c1OC)-c1ccc([O-])c(=O)cc1[C@@H](NC(C)=O)CC2.COc1cc2c(c(OC)c1OC)-c1ccc([O-])c(=O)cc1[C@@H](NC(C)=O)CC2.[Cu+2] | 11% (inactive)
CCCCCCCC(=O)OCC(=O)[C@]1(O)Cc2c(O)c3c(c(O)c2[C@@H](OC2CC(N)C(O)C(C)O2)C1)C(=O)c1c(OC)cccc1C3=O (stereo partly specified) | -94.4% (active)
CCCC(C)C1(CC)C(=O)NC(=O)N(C)C1=O (stereo unspecified) | 103% (inactive)
CC1(C)N=C(N)N=C(N)N1c1ccc(OCCCNC(=O)Nc2ccc(S(=O)(=O)F)cc2)c(Cl)c1 | 18.4% (inactive)
COC(=O)[C@@H](C)C[C@H](Cc1ccccc1)NC(=O)c1csc([C@@H](C[C@H](C(C)C)N(C)C(=O)C2(NC(=O)[C@H]3CCCCN3C)CCC2)OC(C)=O)n1 | 21.9% (inactive)
CNC(=O)Oc1ccc(C(C)(C)C)cc1OC(=O)NC | 93.9% (inactive)
C/C(=C\c1ccn(-c2ccc(N)cc2)n1)[C@@H]1C[C@@H]2O[C@]2(C)CCC[C@H](C)[C@H](O)[C@@H](C)C(=O)C(C)(C)[C@@H](O)CC(=O)O1 | 19.1% (inactive)
Nc1ccc(Cl)cc1 | 98.2% (inactive)
Nc1ccc2c(c1)oc1ccccc12 | 83.2% (inactive)

Test system: HCT-116 colon
Experiment: as above
Conditions: 10 µM unless noted

SMILES | growth
COC(=O)N[C@H]1CCc2c(Br)c(OC)c(OC)c(OC)c2-c2ccc(SC)c(=O)cc21 | 3.67% (active)
O=C(N/N=C/c1ccc(N(CCCl)CCCl)cc1)c1cccc2ccccc12 | 48.1% (inactive)
O=[N+]([O-])c1c(Br)sc(Br)c1[N+](=O)[O-] | -85.2% (active)
COC(=O)C12CC(NC(=O)c3csc([C@@H](C[C@H](C(C)C)N(C)C(=O)[C@@H](NC(=O)[C@H]4CCCCN4C)C(C)C)OC(C)=O)n3)(C1)C2 | 4.37% (active)
CC(=O)OC1CCC2(C)C(CCC3C2CC(=O)C2(C)C3CC(Sc3ccc(N(CCCl)CCCl)cc3)C2C(C)=O)C1 (stereo unspecified) | 72% (inactive)
Oc1c(CCl)cc(Cl)cc1CCl | 115% (inactive)
CC(=O)OCc1cc[c]([Hg][Cl])o1 | 35.7% (inactive)
COc1ccc(O)c(CNC(=O)CN2CCCC2=O)c1 | 98.8% (inactive)
CC12CCC(O)CC1=CCC1C2CCC2(C)C(O)CCC12 (stereo unspecified) | 104% (inactive)
Cc1cc(N(CCCl)CCCl)ccc1/C=N\NC(=O)c1ccncc1 | 78.8% (inactive)
Cc1ccc(C(=O)NCCCOc2ccc(N3C(N)=NC(N)=NC3(C)C)cc2Cl)cc1S(=O)(=O)F | 62.2% (inactive)
Cn1cc(C=O)c2nccnc21 | 116% (inactive)
CC(=O)O[C@@H]1CC[C@]2(C)[C@H]3CC[C@]4(C)C(=O)CC[C@H]4[C@@H]3C[C@@H]3SC(N)=N[C@@]32C1 | 32.7% (inactive)
OCCNC(Cc1ccccc1)c1ccc2c(c1)OCO2 (stereo unspecified) | 86.3% (inactive)
Nc1ccc2c(c1)Cc1cc(Br)ccc1-2 | 98.2% (inactive)
CN(CCCCN(C)CCOS(C)(=O)=O)CCOS(C)(=O)=O | 81.4% (inactive)
CCn1cnc2c(Nc3cccc(Cl)c3)nc(N[C@@H]3CCCC[C@@H]3N)nc21 | 0.716% (active)
CCCCCC1(CCBr)C(=O)NC(=O)NC1=O | 106% (inactive)
CC(=O)OC[C@]1(C)C=C2C(=O)[C@](C)(O)C3(CC3)C(C)=C2[C@H]1OC(=O)N(C)CCN(C)C(=O)OC(C)(C)C | 3.86% (active)

SMILES | growth
CC(C)(C)C(=O)OCOP(=O)(OCOC(=O)C(C)(C)C)C1CCCN(O)C1=O (stereo unspecified) | 1.32% (active)
C[C@]12CCc3nc(Nc4ccccc4F)sc3C1=CC[C@@H]1[C@@H]2CC[C@]2(C)C(=O)CC[C@@H]12 | -22.4% (active)
O=[N+]([O-])c1cc([N+](=O)[O-])c(Cl)cc1Cl | -98.8% (active)
NC(=O)c1c(Br)n(C2OC(CO)C(O)C2O)c2ncnc(N)c12 (stereo unspecified) | 3.73% (active)
O=[N+]([O-])/C=C\c1ccc(Cl)c(Cl)c1 | -52.8% (active)
CCOC(=O)C(Cc1ccc(N(CCCl)CCCl)cc1)NC(=O)C(CC(C)C)NC(C)=O (stereo unspecified) | 23.6% (inactive)
C[C@@H]1CCC2[C@@H](C)[C@H](OC(=O)CCC(=O)NCCNC(=O)Cc3cc(=O)oc4cc(N(C)C)ccc34)O[C@@H]3O[C@]4(C)CC[C@@H]1C23OO4 (stereo partly specified) | 10.1% (inactive)
ClCCN(CCCl)c1ccc(-n2cnc3c(Cl)ncnc32)cc1 | 33.6% (inactive)
COc1cccc(/C=C/[N+](=O)[O-])c1 | -60.9% (active)
CC(=O)O[C@H]1CC[C@]2(C)[C@H]3CC[C@]4(C)[C@@H](OC(C)=O)CC[C@H]4[C@@H]3[C@@H](C)[C@]2(O)C1 | 98.1% (inactive)
COc1cc2c(c(OC)c1OC)-c1ccc([O-])c(=O)cc1[C@@H](NC(C)=O)CC2.COc1cc2c(c(OC)c1OC)-c1ccc([O-])c(=O)cc1[C@@H](NC(C)=O)CC2.[Cu+2] | 8.67% (active)
CCCCCCCC(=O)OCC(=O)[C@]1(O)Cc2c(O)c3c(c(O)c2[C@@H](OC2CC(N)C(O)C(C)O2)C1)C(=O)c1c(OC)cccc1C3=O (stereo partly specified) | -73.4% (active)
CCCC(C)C1(CC)C(=O)NC(=O)N(C)C1=O (stereo unspecified) | 114% (inactive)
CC1(C)N=C(N)N=C(N)N1c1ccc(OCCCNC(=O)Nc2ccc(S(=O)(=O)F)cc2)c(Cl)c1 | 14.8% (inactive)
COC(=O)[C@@H](C)C[C@H](Cc1ccccc1)NC(=O)c1csc([C@@H](C[C@H](C(C)C)N(C)C(=O)C2(NC(=O)[C@H]3CCCCN3C)CCC2)OC(C)=O)n1 | 3.39% (active)
CNC(=O)Oc1ccc(C(C)(C)C)cc1OC(=O)NC | 93% (inactive)
C/C(=C\c1ccn(-c2ccc(N)cc2)n1)[C@@H]1C[C@@H]2O[C@]2(C)CCC[C@H](C)[C@H](O)[C@@H](C)C(=O)C(C)(C)[C@@H](O)CC(=O)O1 | 10.4% (inactive)
Nc1ccc(Cl)cc1 | 95.9% (inactive)
Nc1ccc2c(c1)oc1ccccc12 | 99.8% (inactive)

From PubChem BioAssay (NCI)
